In PubChem BioAssay AID1671190 (National Center for Advancing Translational Sciences (NCATS), 2021):
Screen size: about 580,000 compounds; about 6,100 (1.1%) were called active. Inconclusive results (about 15%) are left out. Calls follow the shape of the dose curve; as a rule, active = well fitted inhibition curve with a large enough effect; inconclusive = small, poorly fitted or top-dose-only effect, or another doubt; inactive = no such curve, though single readings can be large or run the other way. The list comes from a sample in which actives are over-represented; it also holds similar structures and randomly drawn compounds.

target: Polyunsaturated fatty acid lipoxygenase ALOX12 (Homo sapiens) (UniProt P18054); experiment: Primary qHTS assay for inhibitors of human arachidonate 12S-lipoxygenase (ALOX12): Round 2; settings: purified 12hLO, xylenol orange hydroperoxide absorbance; series mostly up to 108 µM; activity change, negative = inhibition: at the top concentration
Sequence (P18054 whole entry, looked up): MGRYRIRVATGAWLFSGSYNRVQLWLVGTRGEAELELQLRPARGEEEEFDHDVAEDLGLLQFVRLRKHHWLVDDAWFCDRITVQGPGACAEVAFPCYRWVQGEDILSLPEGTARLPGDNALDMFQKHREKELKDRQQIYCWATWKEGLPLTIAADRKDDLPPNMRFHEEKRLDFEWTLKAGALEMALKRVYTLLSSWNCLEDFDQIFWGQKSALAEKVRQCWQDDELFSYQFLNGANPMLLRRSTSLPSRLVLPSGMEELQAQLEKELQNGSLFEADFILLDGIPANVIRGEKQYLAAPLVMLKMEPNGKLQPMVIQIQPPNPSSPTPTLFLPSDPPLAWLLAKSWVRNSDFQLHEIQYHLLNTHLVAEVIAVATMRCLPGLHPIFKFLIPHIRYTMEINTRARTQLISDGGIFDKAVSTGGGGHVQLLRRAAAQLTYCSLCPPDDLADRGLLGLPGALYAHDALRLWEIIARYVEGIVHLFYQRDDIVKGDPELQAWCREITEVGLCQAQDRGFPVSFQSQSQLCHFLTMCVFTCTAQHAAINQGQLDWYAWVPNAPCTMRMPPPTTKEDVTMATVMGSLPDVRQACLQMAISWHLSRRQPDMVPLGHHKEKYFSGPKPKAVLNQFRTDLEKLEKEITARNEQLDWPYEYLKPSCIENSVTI
Outline: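 Purified human 12hLO at 150 nM in 25 mM Hepes, 0.01% Triton X-100, pH 7.0, preincubated 15 min at room temperature with compound. Reaction started with 40 uM arachidonic acid, 30 min at room temperature. Hydroperoxide measured by Fe-xylenol orange, 573/405 nm absorbance ratio.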
% is scaled to controls: 0 for no effect and ±100 for the full control effect; potency is read from the fitted curve at half-maximal effect.

Activity change, negative = inhibition, inactive:
CO/N=C(/C(=O)N[C@@H]1C(=O)N2C(C(=O)O)=C(Cn3nnc(C)n3)CS[C@H]12)c1csc(N)n1 -8.52% [at 22.9 µM]
COc1cc(/C=C/C(N)=O)cc(OC)c1OC 10.5%
N#Cc1ccc(OCC(O)CNCCC2=CCCCC2)cc1 (stereo not given) 5.82%
CC(=O)N1CCN(C(C(=O)O)c2cn(CCC(=O)O)c3cc(Br)ccc23)CC1 (stereo not given) -30%
CCN(CC)C(=O)C1=C(C)N=C2SC=C(CC(=O)NCc3ccco3)N2C1c1ccccc1F (stereo not given) 44.2%
N#Cc1cccc(CN2CCC(c3ccnn3CCO)CC2)c1 2.21%
C/C(=N\NC(=O)CNC(=O)C(c1ccccc1)c1ccccc1)c1ccc(C)cc1 11%
CN(C)C[C@@H]1CN(Cc2ccccn2)C[C@H]1NC(=O)c1cc(F)ccc1Cl 113%
CCN(C1CCCCC1)S(=O)(=O)c1ccc(C(=O)Nc2ccc(Cl)c3ncsc23)cc1 -5.15%
CC/C(=N/N=C(/CC)c1ccccc1)c1ccccc1 -0.0612%
O=C(NC(Cc1ccccc1)C(=O)O)c1cccc(C(F)(F)F)c1 (stereo not given) -18.9%
Cc1cc(C)cc(NC(=O)COc2ncnc3ccccc23)c1 -13.6%
O=C(/C=C/c1cc2cc(Cl)ccc2o1)NC1CCCC1 -6.52%
CC(=O)N1CCN(C(=O)Cn2c(-c3ccccc3)cc3ccccc32)CC1 -56.7%
O=C(CSc1nnc(-c2ccncc2)n1C1CCCCC1)Nc1ccccc1 -13.7%
O=C(NCCc1ccccn1)c1nc(Cn2cc([N+](=O)[O-])cn2)no1 1.76%
Cc1ccc(C)c(/C=C/c2nc3ccccc3s2)c1 -17%
CCN1CCN(c2cc3nc(C)n(Cc4ccccc4)c(=O)c3cc2NC(=O)c2ccccc2F)CC1 -8.8%
CN(C)C(=O)c1nc2ccc(Cl)cn2c1CNCc1cccc(OC(F)(F)F)c1 -10%
Cc1ccccc1CNC(=O)c1cc(-c2ccncc2)nc2ccccc12 -19.4%
COc1cccc(S(=O)(=O)N2CCCCCCNC(=O)[C@@H]3CCC[C@@H]32)c1 -4.62%
COc1ccc(C(=O)OCc2ccc(Br)cc2)c(OC)c1 -24.9%
CC(C)Oc1ccc(C(=O)NC(C)(C)CO)cc1 -27.6%
O=C(c1ccc2c(c1)N(C(=O)c1ccccc1)CC2)N1CCN(c2ccc(Cl)cc2)CC1 38.8%
Cc1ccc(CN2CCN(C(=O)CCC[C@H]3NC[C@@H]4C[C@H]3CN(Cc3ccccc3)C4)CC2)cc1 -13.9%
S=C(NCc1ccccc1)Nc1ccc(NC(=S)NCc2ccccc2)c(Cl)c1 -3.77%
O=C1Cc2c(-c3ccc(Oc4ccccc4)cc3)n[nH]c2CN1CCc1ccncc1 14.1% [at 176 µM]
COc1ccc2c(C)c(CC(=O)Nc3nnc(C)s3)c(=O)oc2c1OC -5.78%
CCCCCn1c(=O)[nH]c2cc(C(=O)NCCN(C)CCCC)ccc2c1=O -11.6%
O=C(CSCc1ccc(Cl)cc1)N1CCCCC1 -10.3%
CCN(CC)C(=O)CSc1ncc(-c2ccc(Br)cc2)o1 -26.6%
CC(C)(C)c1ccc(C(=O)NCC(c2ccco2)S(=O)(=O)c2ccc(F)cc2)cc1 (stereo not given) -22.1%
CCC1c2nccn2CCCN1C(=O)c1ccc(Cn2cncn2)o1 (stereo not given) 49%
O=C(O)CCC(=O)C(CC(=O)O)CC(=O)O -22.1%
O=C(CCNC(=O)N1CCN(C(=O)c2cc3ccccc3[nH]2)CC1)NCc1ccccn1 8.38%
COc1ccccc1CCNS(=O)(=O)c1ccc(N2C(=O)C(C)(C)CS2(=O)=O)cc1 -48.1%
N#Cc1ccc(-c2nc(C(=O)NC3CCCCCC3)no2)cc1 7.37%
C=CCc1ccc(OCC(O)CN2CCN(Cc3ccccc3)CC2)c(OC)c1 (stereo not given) -23.6%
COc1ccc(S(=O)(=O)N2CCN(Cc3ncc(-c4ccc(F)cc4)o3)CC2)cc1 -18.3%
Cn1c(=O)c2c(ncn2CCC(=O)NCc2ccc(F)cc2)n(C)c1=O 9.96%
COc1ccc(CC(=O)N[C@@H](CCSC)c2nc3ccccc3[nH]2)cc1 -18.9%
Cc1cccc(-n2nc(-c3c(C)nc4scc(CC(=O)NCCC(C)C)n4c3=O)cc2C)c1C 72.6%
CSc1ccc(/C=N/N2CCN(Cc3ccccc3Cl)CC2)cc1 -1.35%
CN(C)C(=O)c1ccc(OCc2coc(-c3ccccc3)n2)cc1 2.11%
O=C(COc1ccc(F)cc1)Nc1ccc2oc(-c3ccc(F)cc3)nc2c1 -35.7%
COc1ccc(C(=O)CSc2n[nH]c(N)n2)cc1 0%
CCOC(=O)c1c(NC(C)=O)sc2c(OCC(=O)Nc3ccccc3C)c(C)ccc12 4.61%
CCOc1ccccc1NC(=O)c1cnc(N2CCCCC2)c2ccccc12 7.78%
Cc1cccnc1NC(=O)c1ccc2nc(C)c(C)nc2c1 14.6%
CCOC(=O)C(NC(=O)c1ccccc1)(OC(C)C)C(F)(F)F (stereo not given) 3.32%
CCOC(=O)c1cccc(NC(=O)N2CC[C@@H](CC(=O)N(C)CC#N)[C@@H](CC)C2)c1 7.29% [at 176 µM]
Cc1ccc(-c2cn(CCC(N)=O)c(=O)cn2)cc1 -22.8%
CCOC(=O)c1c(C)oc2ccc(N(C(=O)c3ccncc3)S(=O)(=O)c3ccc(CC)cc3)cc12 0%
Cc1cccc(NC(=O)c2ccc3nc(C(C)C)oc3c2)c1C -22.6%
O=C(CSc1nc2ccccc2nc1N1CCCCC1)Nc1cccc(Br)c1 56.1%
O=C(CCS(=O)(=O)c1ccc2c(c1)CCN2C(=O)C1CC1)Nc1ccc(F)c(F)c1 -11%
O=C(NNC(=S)NC1CC2CCC1C2)c1ccc(Cl)cc1 (stereo not given) 0%
O=C(N/N=C/C=C/c1ccccc1)C1CC1(c1ccccc1)c1ccccc1 (stereo not given) 17.3%
COc1ccc(/C=N/OCc2ccccc2C#N)c(OC)c1 10.2%
COc1ccc(C2/C(=C(/O)c3ccc(OC(C)C)cc3)C(=O)C(=O)N2CCCN2CCOCC2)cc1 (stereo not given) -14.3%
COc1cccc(/C=C2\Oc3cc(OS(=O)(=O)c4ccc(C)cc4)ccc3C2=O)c1OC 1.7%
CCOC(=O)c1cccc(NC(=O)c2cc(S(=O)(=O)N3CCCC(C)C3)cn2C)c1 (stereo not given) -5.94%
O=C(Oc1ccc2cc(-c3ccccc3)c(=O)oc2c1)N1CCOCC1 -0.175%
CC(=O)C1=C(O)C(=O)N(c2cccnc2)C1c1ccc([N+](=O)[O-])cc1 (stereo not given) -19.4%
O=C(Nc1ccccc1)Nc1cc(S(=O)(=O)N2CCOCC2)ccc1NCC1CCCO1 (stereo not given) 23.8%
O=C(OCCN1C(=O)c2ccccc2C1=O)Oc1ccccc1 21.2%
Cc1nc(C)c(C(=O)N2CCC(N3C(=O)C4(CCCC4)C3c3ccccc3)CC2)s1 (stereo not given) 58%
CCCCc1ccc(C(=O)Cn2nnc(-c3cccc(F)c3)n2)cc1 -34.4%
COc1ccc2cc(S(=O)(=O)c3ccc(Cl)c(Cl)c3)c(=O)oc2c1 6.23%
COc1ccc(-c2nc(CSCC(=O)N(C)c3ccccc3)co2)cc1 -7.47%
Cc1sc2ncnc(Sc3nnc(-c4ccccc4F)n3C)c2c1C 3.83%
CC(Sc1nc2cc(S(=O)(=O)N3CCCCC3)ccc2o1)C(=O)N1CCc2ccccc21 (stereo not given) 5.52%
COc1ccc(CN2CCC3(Cc4ccccc4CNC3=O)C2)cc1OC (stereo not given) 8.59% [at 6.33 µM]
CCOc1cc2ccccc2cc1C(=O)N1CCN(CC(=O)Nc2cccc(F)c2)CC1 0.995%
COC(=O)c1ccc2c(c1)nc1n2[C@@H](CNCc2cccc(OC)n2)COC1 -2.06% [at 176 µM]
CC(C)CNC(=O)NC1=C(C#N)C(C)(C)Cc2ccccc21 16.7%
COC(=O)[C@H](Cc1ccc(OC)cc1)NC(=O)[C@H]1CN(C(=O)c2ccc(N(C)C)cc2)CCN1S(=O)(=O)c1ccccc1 6.47%
Cc1nn(C)c2nc(C(C)C)cc(C(=O)N3CCN(c4ncccn4)CC3)c12 43.9%
O=C(C[C@@H]1CCNC[C@@H]1Cc1cc(-c2ccc(F)cc2)on1)NCCN1CCOCC1 10.7% [at 176 µM]
CC(C)(C)NC(=O)C(=O)NN=C1CCCCCCC1 244%
COc1ccc(C(=O)N2CCC([C@@H]3CNC[C@H]3CO)CC2)cc1OC 42.4%

Potency, active:
CCOC(=O)c1sc(=S)n2c1[nH]c(=O)c1ccc(C(=O)OC)cc12 15.8 µM
NCCCNC(=S)NCCCN(Cc1ccc(Cl)cc1)c1ccc(Br)cn1 39.8 µM
CC1CCN(c2nc3ccccc3nc2C(C#N)S(=O)(=O)c2cccc(Cl)c2)CC1 (stereo not given) 11.2 µM
O=C(Nc1ccc(Cl)cc1)c1csc(C(O)c2cccc(C(F)(F)F)c2)n1 (stereo not given) 22.4 µM
C/C(=N\NC(=S)NCc1ccccc1)C1CCCCC1 39.8 µM
COc1ccc(C2C3=C(CCCC3=O)N(CC(=O)O)C3=C2C(=O)CCC3)cc1 10 µM
Cc1ccc2nc(-c3ccco3)c(Cc3cccc(Cl)c3)n2c1 25.1 µM
Cc1ccc(-c2nc(SCc3ccc(Br)cc3)n3[nH]c(=O)cc3n2)cc1 31.6 µM
C[N+]1(CCNC(=O)/C=N/O)CCCCC1 6.31 µM
CSc1nnc(-c2ccncc2)n1CCCN1CCCC1=O 15.8 µM
Cc1ccc(S(=O)(=O)N(CC(=O)Nc2cccnc2)c2ccc(Br)cc2)cc1 22.4 µM
COc1cc(Br)c(/C=C(/C#N)C(=O)c2ccccc2)cc1O 10 µM
C[C@@H](NC(=O)c1cccnc1)c1c(-c2ccc(F)cc2)noc1C(=O)O 39.8 µM
O=[N+]([O-])/C=C/c1ccc(-c2ccccc2)o1 22.4 µM
CCS(=O)(=O)n1nc(-c2ccccc2)nc1SCc1ccccc1 28.2 µM
CC(=O)C1=C(O)C(=O)N(c2ccc(Br)cc2)C1c1ccc([N+](=O)[O-])cc1 (stereo not given) 31.6 µM
COc1c(O)cc2oc(-c3ccc(O)c(O)c3)cc(=O)c2c1O 31.6 µM
CCOC(=O)c1c(S(=O)(=O)N2CCCC2)nn(C)c1C 14.1 µM
O=C(c1n[nH]c2c1CCCC2)N1CCC2(CC1)NC(=O)N(c1ccc(F)cc1)N2 1.41 µM
